Screening results: PubChem BioAssay, Sanford-Burnham Center for Chemical Genomics
beta cell repl – inducers of MIN6 beta-cell proliferation, primary screen, ATP luminescence, uHTS. MIN6 cells proliferation, ATPlite luminescence, 48 h; cells starved in 0.2% serum; 100% = growth in 10% serum. proliferation, % at 10 µM. hit rate 0.29% among 330,000. AID 2380, 2010;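 active means compounds whose signal lies at least 3.5 SD above the mean of all wells on their plate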
MPTP block – mitochondrial permeability transition pore inhibitors, primary screen, biochemical, isolated mouse mitochondria, absorbance. Ca2+ swelling absorbance, 30 min. hit rate 1.4% among 360,000. inhibition, % at 10 µM;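 active means inhibition of 50% or more, scaled per plate between neutral and stimulator controls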
GRIN3A LBD mod – binders of NR3A ligand-binding domain, primary screen, biophysical, differential scanning fluorimetry, uHTS. Glutamate receptor ionotropic, NMDA 3A (GRIN3A) ligand-binding domain. NR3A LBD differential scanning fluorimetry, Tm shift; 0% = protein alone, 100% = glycine-bound protein. Tm shift relative to glycine control, % at 25 µM. hit rate 2.5% among 340,000;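 active means melting temperature shift of at least 10% of the positive control shift, at one fixed dose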
FAS TE block – FAS thioesterase domain inhibitors, primary screen, biochemical, fluorescence intensity, uHTS | Fatty acid synthase (Homo sapiens), P49327 | recombinant FAS-TE, OMFH fluorogenic substrate, fluorescence endpoint | inhibition, % at 15 µM | hit rate 0.67% among 360,000 | AID 602261, 2012;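 active means compounds whose normalised, plate-corrected inhibition of enzyme fluorescence in the single-dose primary screen is 50% or more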
p-CIP stab down – p/CIP-EGFP fusion destabilizers, primary screen, fluorescence, F442A cells. decrease of EGFP signal, % at 10 µM. hit rate 0.01% among 290,000. 16 h. AID 1984, 2009;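 active means EGFP signal decrease of at least 30% at 10 µM or well 3 SD below plate mean, unless failing retest; inactive means the rest, including hits failing retest or dose response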
FAS-TE conf – FAS thioesterase domain inhibitors, confirmation, biochemical, fluorescence intensity, single concentration | hit rate 45% among 2,300 | inhibition, % at 15 µM | shares compounds with FAS TE block | recombinant FAS-TE, OMFH fluorogenic substrate;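 active means compounds inhibiting the enzyme by at least 50% at 15 µM in any one of the replicates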
A number is an active result; – = inactive; · = no result shown. Only some compounds are listed: those with a hit (about 4.1% of all), similar ones and a draw of the others.

SMILES | beta cell repl | MPTP block | GRIN3A LBD mod | FAS TE block | p-CIP stab down | FAS-TE conf
C=CCC[C@@H](Cc1ccc(F)cc1)C(=O)OC[C@H](Cc1c[nH]c2ccccc12)NC(=O)[C@H](CC=C)CC(=O)NCCO | – | – | – | 57 | · | 68
CC(NC(=O)C12CC3CC(CC(C3)C1)C2)C(=O)N/N=C/C1=C(N2CCOCC2)C(=C\c2cccc([N+](=O)[O-])c2)/CC1 (stereo not given) | – | – | – | 89 | – | –
COc1ccc(NC(=O)COc2ccc(C)c(C)c2)cc1S(=O)(=O)N1CCCCC1 | – | – | – | – | · | ·
Cc1cc(NC(=O)COC(=O)c2cc([N+](=O)[O-])ccc2N2CCOCC2)ccc1Br | – | – | · | 78.7 | · | 80.1
CN(C(=O)COC(=O)c1ccc(Cl)cc1N)C1CCS(=O)(=O)C1 (stereo not given) | – | – | – | – | – | ·
COc1ccc([N+](=O)[O-])cc1NC(=O)N(C)Cc1ccco1 | – | – | – | 51 | – | 42
CC1=C(C(=O)N(C(C)C)C(C)C)CC(CC(=O)NCc2ccco2)C(=O)N1Cc1ccc(C(C)(C)C)cc1 (stereo not given) | · | – | · | – | · | ·
O=C(CC1C[C@H](C(=O)N2CCOCC2)[C@@]2(CCC3CCCC3)c3[nH]c4ccccc4c3CCN2C1=O)NCC12CC3CC(CC(C3)C1)C2 (stereo not given in full) | – | – | – | 88.8 | · | –
C=CCOC(=O)COc1ccc2c(C)c(CC)c(=O)oc2c1 | – | – | – | 70 | – | 73
Cc1cc(F)ccc1-c1cc(C(=O)NCc2ccc(C(F)(F)F)cc2)[nH]n1 | · | – | · | – | · | ·
O=[N+]([O-])c1nn(-c2ccc3c(c2)OCCO3)n(O)c1=NCc1ccc(F)cc1Cl | – | – | – | – | – | ·
CCOC(=O)CN(C(=O)c1snc(C(N)=O)c1N)C(C(=O)NC1CCCCC1)c1ccc(F)cc1 (stereo not given) | – | – | – | – | – | ·
COc1cccc(N2CC(C(=O)Nc3nnc(SCC(=O)Nc4ccc(NC(C)=O)cc4)s3)CC2=O)c1 (stereo not given) | – | – | – | – | – | ·
CC1(C)C([N+](=O)[O-])C(c2ccc(Cl)cc2)NC(c2ccc(Cl)cc2)C1[N+](=O)[O-] (stereo not given) | – | – | – | 66 | – | –
COc1cc(-c2cc(-c3ccc(O)cc3)nc(N)c2C#N)ccc1O | – | – | – | – | – | ·
CC1=CC2=NC(=O)/C(=C/c3cccs3)C(=N)N2O1 | – | – | – | – | – | ·
Nc1nc(N)nc(C2C=CCCC2)n1 (stereo not given) | · | – | – | – | · | ·
COc1ccc2c(c1)OC[C@H]1[C@H]2N2C(=O)CN(Cc3ccc(C)cc3)C(=O)[C@@]2(C)[C@H]1c1ccccc1 | – | – | – | 62 | · | –
CCOC(=O)c1ccc(-c2c(-c3ccc(OC)cc3)oc(=O)c3cc(OC)c(OC)cc23)cc1F | – | – | – | 58 | · | –
CC(C)c1ccccc1-n1c(SCC(=O)N2CCc3ccccc3C2)nc2ccccc2c1=O | – | – | – | 60 | – | –
Cc1[nH]c(=O)[nH]c(=O)c1S(=O)(=O)Nc1ccc(F)cc1F | – | – | – | – | – | ·
O=C(CSc1nc2ccccc2c(=O)n1-c1ccc(F)cc1)Nc1ccc2c(c1)CCC2 | – | – | – | – | – | ·
CNS(=O)(=O)c1ccc(C)c(S(=O)(=O)NC)c1 | – | – | – | – | – | ·
COC(=O)C1C2OC(C(Br)C2Br)C1C(=O)OC (stereo not given) | · | – | · | – | · | ·
Cc1noc(C)c1COc1ccccc1C(=O)NCCc1ccc(F)cc1 | · | – | – | – | · | ·
SMILES | beta cell repl | MPTP block | GRIN3A LBD mod | FAS TE block | p-CIP stab down | FAS-TE conf
Cc1ccc2cccc(Oc3ncnc4scc(-c5ccccc5)c34)c2n1 | – | – | – | – | – | ·
Cc1cccc(C)c1NC(=O)C1(C)CN(S(C)(=O)=O)CC(=O)N1C1CC1 (stereo not given) | · | – | · | · | · | ·
COc1ccc(/C=C2\SC(=S)N(c3cccnc3)C2=O)cc1 | – | – | – | – | – | ·
O=C1c2cccc3c(N4CCOCC4)c([N+](=O)[O-])cc(c23)C(=O)N1c1cccc2ccccc12 | – | – | – | 77 | – | –
O=C(N/N=C/c1cc2c(cc1Cl)OCO2)c1ccc2c(c1)OCCO2 | – | – | – | – | – | ·
COc1ccc(Nc2cc(C(=O)N3CCc4ccccc4C3)c3ccccc3n2)c(OC)c1 | – | – | – | 61 | – | –
CC(=NNC(=O)c1ccncc1)c1ccc2ccccc2c1O | · | – | – | – | · | ·
O=C(Nc1ccc(Cl)cc1)N1CCCN(c2ccc(C(F)(F)F)cc2[N+](=O)[O-])CC1 | – | – | – | 54.5 | – | –
COC(=O)COc1ccc(C2NC(=O)NC(c3ccccc3)=C2C(C)=O)cc1Br (stereo not given) | – | – | – | – | – | ·
CC1(C(=O)NS(=O)(=O)c2cccc(F)c2)CCN1C(=O)CC1CCCCC1 (stereo not given) | · | – | · | – | · | ·
CN(C1=C(NC(=O)c2ccccc2)C(=O)c2ccccc2C1=O)C1CCS(=O)(=O)C1 (stereo not given) | – | – | · | – | – | ·
O=C(NC1CCCCC1)N(c1ccccc1)c1nnc(-c2cccc([N+](=O)[O-])c2)s1 | · | – | · | 70 | · | 63
CSC(=Nc1ccccc1)N=C(SCc1ccccc1)N(C)C | · | – | 11 | 84 | · | 90
Cc1cc2nc(CS)[nH]c2cc1C | – | – | – | – | – | ·
CC(C)COc1ccc(C(=O)N/C(=C/c2cccc([N+](=O)[O-])c2)C(=O)O)cc1 | – | – | – | 57 | – | 59
O=C(OC(c1ccccc1)c1nccc2ccccc12)c1cc([N+](=O)[O-])cc([N+](=O)[O-])c1 (stereo not given) | – | – | – | 50 | – | –
Cc1sc2ncnc(NCc3ccco3)c2c1C | – | – | – | – | – | ·
O=C(CC1C[C@H](C(=O)N2CCOCC2)[C@@]2(CCC3CCCC3)c3[nH]c4ccccc4c3CCN2C1=O)NCc1ccco1 (stereo not given in full) | – | – | – | 84.2 | · | 91.6
CC(NC(=O)C(C(=O)c1cccc([N+](=O)[O-])c1)n1cc(Cl)ccc1=O)c1ccccc1 (stereo not given) | – | – | – | 58.8 | – | 64.9
COc1cc2c(-c3ccc4[nH]ccc4c3)c(-c3ccc(C#N)cc3)oc(=O)c2cc1OC | – | – | – | 55 | · | –
